Experimental data reported in ChEMBL document CHEMBL2218924, “A broad activity screen in support of a chemogenomic map for kinase signalling research and drug discovery” (Biochem J, 2013).

How the values were obtained:
[1] = target: Serine/threonine-protein kinase PLK3 (Homo sapiens) (UniProt Q9H4B4); conditions: at 1 µM
[2] = target: Serine/threonine-protein kinase PLK3 (Homo sapiens) (UniProt Q9H4B4); conditions: at 10 µM
[3] = target: T1, cAMP-dependent protein kinase catalytic subunit PRKX (Homo sapiens) (UniProt P51817); conditions: at 1 µM
T1 sequence (whole entry): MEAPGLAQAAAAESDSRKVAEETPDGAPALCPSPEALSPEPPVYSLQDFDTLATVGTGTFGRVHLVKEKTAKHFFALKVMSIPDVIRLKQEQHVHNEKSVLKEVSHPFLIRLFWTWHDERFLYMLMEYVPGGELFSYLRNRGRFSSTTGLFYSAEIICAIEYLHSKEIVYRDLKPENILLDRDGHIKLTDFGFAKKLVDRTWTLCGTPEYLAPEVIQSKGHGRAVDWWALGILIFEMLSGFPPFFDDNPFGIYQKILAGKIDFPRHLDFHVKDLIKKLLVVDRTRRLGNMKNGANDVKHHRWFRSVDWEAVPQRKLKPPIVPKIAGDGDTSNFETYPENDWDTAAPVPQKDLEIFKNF

[4] = target: T1, cAMP-dependent protein kinase catalytic subunit PRKX (Homo sapiens); conditions: at 10 µM
[5] = target: Protein-tyrosine kinase 2-beta (Homo sapiens) (UniProt Q14289); conditions: at 1 µM
[6] = target: Protein-tyrosine kinase 2-beta (Homo sapiens) (UniProt Q14289); conditions: at 10 µM
[7] = target: Receptor-interacting serine/threonine-protein kinase 2 (Homo sapiens) (UniProt O43353); conditions: at 1 µM
[8] = target: Receptor-interacting serine/threonine-protein kinase 2 (Homo sapiens) (UniProt O43353); conditions: at 10 µM
[9] = target: Rho-associated protein kinase 1 (Homo sapiens) (UniProt Q13464); conditions: at 1 µM
[10] = target: Rho-associated protein kinase 1 (Homo sapiens) (UniProt Q13464); conditions: at 10 µM
[11] = target: Rho-associated protein kinase 2 (Homo sapiens) (UniProt O75116); conditions: at 1 µM
[12] = target: Rho-associated protein kinase 2 (Homo sapiens) (UniProt O75116); conditions: at 10 µM
[13] = target: Proto-oncogene tyrosine-protein kinase receptor Ret (Homo sapiens) (UniProt P07949); conditions: at 1 µM
[14] = target: Proto-oncogene tyrosine-protein kinase receptor Ret (Homo sapiens) (UniProt P07949); conditions: at 10 µM
[15] = target: Macrophage-stimulating protein receptor (Homo sapiens) (UniProt Q04912); conditions: at 1 µM
[16] = target: Macrophage-stimulating protein receptor (Homo sapiens) (UniProt Q04912); conditions: at 10 µM
[17] = target: Proto-oncogene tyrosine-protein kinase ROS (Homo sapiens) (UniProt P08922); conditions: at 1 µM
[18] = target: Proto-oncogene tyrosine-protein kinase ROS (Homo sapiens) (UniProt P08922); conditions: at 10 µM
[19] = target: T2, Tyrosine-protein kinase receptor TYRO3 (Homo sapiens) (UniProt Q06418); conditions: at 1 µM
T2 sequence (whole entry): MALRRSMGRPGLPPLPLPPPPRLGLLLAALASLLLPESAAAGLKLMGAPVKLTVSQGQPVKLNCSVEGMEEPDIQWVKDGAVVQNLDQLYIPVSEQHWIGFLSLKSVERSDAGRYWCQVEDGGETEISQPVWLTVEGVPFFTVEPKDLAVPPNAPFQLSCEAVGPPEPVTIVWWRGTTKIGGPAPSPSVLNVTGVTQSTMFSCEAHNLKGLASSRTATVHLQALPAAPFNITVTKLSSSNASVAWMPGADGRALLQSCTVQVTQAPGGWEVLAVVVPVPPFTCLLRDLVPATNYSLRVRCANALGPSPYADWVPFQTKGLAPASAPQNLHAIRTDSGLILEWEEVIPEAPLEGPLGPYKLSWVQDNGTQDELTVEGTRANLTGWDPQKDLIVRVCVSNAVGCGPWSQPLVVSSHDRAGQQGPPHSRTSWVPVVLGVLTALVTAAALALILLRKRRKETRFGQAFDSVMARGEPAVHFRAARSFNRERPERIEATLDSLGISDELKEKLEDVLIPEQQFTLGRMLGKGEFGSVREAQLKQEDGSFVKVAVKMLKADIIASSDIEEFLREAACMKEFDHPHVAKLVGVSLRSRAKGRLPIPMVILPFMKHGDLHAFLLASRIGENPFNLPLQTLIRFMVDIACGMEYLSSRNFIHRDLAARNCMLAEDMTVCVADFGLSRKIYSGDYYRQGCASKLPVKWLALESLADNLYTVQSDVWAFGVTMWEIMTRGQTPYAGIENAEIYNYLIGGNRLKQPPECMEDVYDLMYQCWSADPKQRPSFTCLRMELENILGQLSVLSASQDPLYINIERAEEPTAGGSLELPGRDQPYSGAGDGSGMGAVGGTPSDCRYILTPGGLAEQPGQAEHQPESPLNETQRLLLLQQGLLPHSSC

[20] = target: T2, Tyrosine-protein kinase receptor TYRO3 (Homo sapiens); conditions: at 10 µM

Chain of Serine/threonine-protein kinase PLK3 (Homo sapiens) (Q9H4B4 whole entry, looked up): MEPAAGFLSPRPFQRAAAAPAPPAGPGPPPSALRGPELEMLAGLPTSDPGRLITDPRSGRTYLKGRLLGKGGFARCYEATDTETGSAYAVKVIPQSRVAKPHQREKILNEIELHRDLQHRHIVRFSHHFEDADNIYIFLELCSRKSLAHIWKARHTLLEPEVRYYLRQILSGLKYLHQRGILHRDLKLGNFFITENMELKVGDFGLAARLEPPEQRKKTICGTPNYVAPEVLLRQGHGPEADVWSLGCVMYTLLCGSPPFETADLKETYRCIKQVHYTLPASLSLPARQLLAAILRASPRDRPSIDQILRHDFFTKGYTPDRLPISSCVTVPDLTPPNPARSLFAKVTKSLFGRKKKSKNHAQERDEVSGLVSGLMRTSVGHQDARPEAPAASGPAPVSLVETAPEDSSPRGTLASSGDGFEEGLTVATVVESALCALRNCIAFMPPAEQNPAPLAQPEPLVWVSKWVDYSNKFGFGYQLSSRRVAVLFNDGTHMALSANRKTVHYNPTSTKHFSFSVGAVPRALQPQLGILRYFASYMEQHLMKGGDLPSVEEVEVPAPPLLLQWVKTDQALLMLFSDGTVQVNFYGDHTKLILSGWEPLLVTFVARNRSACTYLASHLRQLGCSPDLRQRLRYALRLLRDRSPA
Chain of Macrophage-stimulating protein receptor (Homo sapiens) (Q04912 25-304 limits assumed): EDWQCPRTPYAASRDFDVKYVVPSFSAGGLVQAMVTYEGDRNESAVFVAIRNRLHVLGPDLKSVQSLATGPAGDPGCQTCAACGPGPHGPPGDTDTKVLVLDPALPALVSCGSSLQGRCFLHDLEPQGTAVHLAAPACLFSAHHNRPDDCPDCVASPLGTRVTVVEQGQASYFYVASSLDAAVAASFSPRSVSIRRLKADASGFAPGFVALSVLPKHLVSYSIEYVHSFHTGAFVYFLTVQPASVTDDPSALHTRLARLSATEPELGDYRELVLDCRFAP
Chain of Macrophage-stimulating protein receptor (Homo sapiens) (Q04912 310-1400 limits assumed): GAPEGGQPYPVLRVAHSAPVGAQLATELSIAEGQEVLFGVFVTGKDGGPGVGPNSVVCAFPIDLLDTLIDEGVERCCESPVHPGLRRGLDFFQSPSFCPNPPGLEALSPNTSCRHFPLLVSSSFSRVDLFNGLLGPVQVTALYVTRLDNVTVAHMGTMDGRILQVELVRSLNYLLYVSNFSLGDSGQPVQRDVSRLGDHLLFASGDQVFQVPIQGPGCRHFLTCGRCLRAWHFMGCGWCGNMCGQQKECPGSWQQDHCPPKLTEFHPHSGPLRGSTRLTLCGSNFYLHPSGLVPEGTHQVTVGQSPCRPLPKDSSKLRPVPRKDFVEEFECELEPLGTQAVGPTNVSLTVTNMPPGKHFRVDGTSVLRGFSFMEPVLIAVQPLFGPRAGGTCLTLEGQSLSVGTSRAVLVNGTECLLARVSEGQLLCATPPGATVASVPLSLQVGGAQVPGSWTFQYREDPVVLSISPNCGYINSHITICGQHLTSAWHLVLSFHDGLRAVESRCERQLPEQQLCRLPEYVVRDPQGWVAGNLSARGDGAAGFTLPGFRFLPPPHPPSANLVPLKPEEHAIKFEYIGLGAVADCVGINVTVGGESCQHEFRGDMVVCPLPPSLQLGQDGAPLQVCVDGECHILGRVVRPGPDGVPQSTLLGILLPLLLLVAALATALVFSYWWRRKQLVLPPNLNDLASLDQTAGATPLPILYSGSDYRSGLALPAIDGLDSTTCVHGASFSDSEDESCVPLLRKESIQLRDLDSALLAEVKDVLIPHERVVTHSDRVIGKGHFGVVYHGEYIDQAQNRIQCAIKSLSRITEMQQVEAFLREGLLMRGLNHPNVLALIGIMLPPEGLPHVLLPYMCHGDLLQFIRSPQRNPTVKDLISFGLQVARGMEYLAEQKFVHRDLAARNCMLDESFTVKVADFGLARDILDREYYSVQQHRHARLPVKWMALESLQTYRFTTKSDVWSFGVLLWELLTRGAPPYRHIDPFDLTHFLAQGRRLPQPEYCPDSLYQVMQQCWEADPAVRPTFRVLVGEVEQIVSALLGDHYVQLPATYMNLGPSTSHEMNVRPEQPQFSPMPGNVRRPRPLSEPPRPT
Chain of Proto-oncogene tyrosine-protein kinase receptor Ret (Homo sapiens) (P07949 whole entry): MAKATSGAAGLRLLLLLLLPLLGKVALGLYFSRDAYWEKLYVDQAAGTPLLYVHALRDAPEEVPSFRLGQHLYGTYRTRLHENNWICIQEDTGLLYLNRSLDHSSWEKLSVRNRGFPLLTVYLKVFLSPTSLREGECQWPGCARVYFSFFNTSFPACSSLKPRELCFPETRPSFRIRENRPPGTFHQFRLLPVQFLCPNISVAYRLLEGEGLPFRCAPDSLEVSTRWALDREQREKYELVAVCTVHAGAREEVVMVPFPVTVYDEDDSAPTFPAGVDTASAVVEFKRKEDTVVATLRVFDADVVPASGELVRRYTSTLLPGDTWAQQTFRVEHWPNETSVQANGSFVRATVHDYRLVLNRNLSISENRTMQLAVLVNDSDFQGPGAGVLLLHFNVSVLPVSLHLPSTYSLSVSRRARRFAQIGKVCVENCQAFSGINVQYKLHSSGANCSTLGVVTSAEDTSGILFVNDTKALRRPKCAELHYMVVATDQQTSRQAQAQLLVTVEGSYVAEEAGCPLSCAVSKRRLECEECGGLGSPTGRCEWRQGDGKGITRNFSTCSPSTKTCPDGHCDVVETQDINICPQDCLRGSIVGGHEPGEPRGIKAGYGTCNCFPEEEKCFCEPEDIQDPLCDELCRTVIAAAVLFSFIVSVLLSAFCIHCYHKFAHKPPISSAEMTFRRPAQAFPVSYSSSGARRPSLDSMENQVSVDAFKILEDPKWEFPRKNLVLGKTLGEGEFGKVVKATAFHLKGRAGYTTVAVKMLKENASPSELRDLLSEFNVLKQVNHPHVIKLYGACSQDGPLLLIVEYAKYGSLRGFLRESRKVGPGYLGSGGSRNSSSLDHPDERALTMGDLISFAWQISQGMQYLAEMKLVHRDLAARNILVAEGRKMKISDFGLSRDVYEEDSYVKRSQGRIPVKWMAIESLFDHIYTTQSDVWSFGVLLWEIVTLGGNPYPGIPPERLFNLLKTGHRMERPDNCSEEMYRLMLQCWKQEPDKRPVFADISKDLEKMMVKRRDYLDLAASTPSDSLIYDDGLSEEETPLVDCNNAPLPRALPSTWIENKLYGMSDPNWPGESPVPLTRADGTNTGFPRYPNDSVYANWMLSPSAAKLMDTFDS
Chain of Rho-associated protein kinase 1 (Homo sapiens) (Q13464 2-1354 limits assumed): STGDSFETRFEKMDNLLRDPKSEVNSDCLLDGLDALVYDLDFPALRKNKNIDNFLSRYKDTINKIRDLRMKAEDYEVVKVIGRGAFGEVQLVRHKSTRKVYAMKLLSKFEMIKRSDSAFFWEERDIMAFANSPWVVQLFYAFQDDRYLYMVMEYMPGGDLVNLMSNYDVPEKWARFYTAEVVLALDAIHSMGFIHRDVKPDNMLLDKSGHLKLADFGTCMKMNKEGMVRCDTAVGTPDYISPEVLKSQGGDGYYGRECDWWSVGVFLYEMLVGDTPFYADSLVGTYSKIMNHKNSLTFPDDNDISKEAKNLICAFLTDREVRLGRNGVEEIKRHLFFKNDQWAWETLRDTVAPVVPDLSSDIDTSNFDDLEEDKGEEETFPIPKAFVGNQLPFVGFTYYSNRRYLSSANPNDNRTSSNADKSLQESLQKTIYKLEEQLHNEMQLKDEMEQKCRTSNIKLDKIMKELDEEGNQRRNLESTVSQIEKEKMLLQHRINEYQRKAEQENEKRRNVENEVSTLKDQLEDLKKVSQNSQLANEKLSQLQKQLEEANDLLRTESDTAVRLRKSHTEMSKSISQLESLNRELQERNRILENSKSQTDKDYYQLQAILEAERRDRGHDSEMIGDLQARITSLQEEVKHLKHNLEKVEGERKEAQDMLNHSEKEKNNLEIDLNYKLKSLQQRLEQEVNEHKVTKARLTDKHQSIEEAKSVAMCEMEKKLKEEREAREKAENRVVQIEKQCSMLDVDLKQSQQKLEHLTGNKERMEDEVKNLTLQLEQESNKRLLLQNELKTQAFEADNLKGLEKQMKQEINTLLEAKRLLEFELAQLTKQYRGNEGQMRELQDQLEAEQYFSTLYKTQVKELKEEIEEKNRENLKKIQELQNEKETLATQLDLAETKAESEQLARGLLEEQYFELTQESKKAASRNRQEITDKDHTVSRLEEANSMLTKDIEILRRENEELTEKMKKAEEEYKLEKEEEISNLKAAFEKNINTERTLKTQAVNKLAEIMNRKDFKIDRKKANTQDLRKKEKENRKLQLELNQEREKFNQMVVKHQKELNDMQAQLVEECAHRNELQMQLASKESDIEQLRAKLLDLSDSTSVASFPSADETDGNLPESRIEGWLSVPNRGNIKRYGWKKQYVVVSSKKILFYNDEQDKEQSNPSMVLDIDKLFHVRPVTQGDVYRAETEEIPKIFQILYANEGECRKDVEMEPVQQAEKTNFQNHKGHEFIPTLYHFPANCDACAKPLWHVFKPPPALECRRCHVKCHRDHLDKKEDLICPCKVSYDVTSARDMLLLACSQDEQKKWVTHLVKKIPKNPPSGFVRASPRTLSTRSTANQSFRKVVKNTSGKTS
Chain of Receptor-interacting serine/threonine-protein kinase 2 (Homo sapiens) (O43353 whole entry): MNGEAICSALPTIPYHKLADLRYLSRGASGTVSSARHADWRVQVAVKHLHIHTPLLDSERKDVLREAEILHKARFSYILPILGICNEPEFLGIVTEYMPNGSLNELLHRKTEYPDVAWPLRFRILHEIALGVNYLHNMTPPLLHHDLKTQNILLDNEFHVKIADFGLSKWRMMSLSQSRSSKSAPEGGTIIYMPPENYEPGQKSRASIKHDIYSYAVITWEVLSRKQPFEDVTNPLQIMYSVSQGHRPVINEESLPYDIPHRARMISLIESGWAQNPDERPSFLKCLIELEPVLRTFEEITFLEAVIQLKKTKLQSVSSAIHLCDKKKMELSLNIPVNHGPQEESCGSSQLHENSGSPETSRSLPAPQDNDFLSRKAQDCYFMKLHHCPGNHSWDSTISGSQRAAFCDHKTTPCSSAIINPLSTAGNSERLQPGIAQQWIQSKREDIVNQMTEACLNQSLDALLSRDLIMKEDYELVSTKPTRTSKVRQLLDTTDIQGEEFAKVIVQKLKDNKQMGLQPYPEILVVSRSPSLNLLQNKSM

NC(=O)c1ccc2[nH]c(-c3ccc(Oc4ccc(Cl)cc4)cc3)nc2c1
residual activity [1]: 97% (inactive)
residual activity [2]: 91%
residual activity [3]: 72%
residual activity [4]: 112%
residual activity [5]: 100%
residual activity [6]: 86%
residual activity [7]: 82%
residual activity [8]: 66%
residual activity [9]: 123%
residual activity [10]: 118%
residual activity [11]: 83%
residual activity [12]: 72%
residual activity [13]: 105%
residual activity [14]: 85%
residual activity [15]: 74%
residual activity [16]: 84%
residual activity [17]: 92%
residual activity [18]: 84%
residual activity [19]: 106%
residual activity [20]: 97%

O=Nc1c(-c2c(O)[nH]c3ccccc23)[nH]c2ccccc12
residual activity [1]: 96% (inactive)
residual activity [2]: 91%
residual activity [3]: 48%
residual activity [4]: 33%
residual activity [5]: 14%
residual activity [6]: 2%
residual activity [7]: 60%
residual activity [8]: 27%
residual activity [9]: 108%
residual activity [10]: 92%
residual activity [11]: 85%
residual activity [12]: 82%
residual activity [13]: 1%
residual activity [14]: 0%
residual activity [15]: 86%
residual activity [16]: 71%
residual activity [17]: 105%
residual activity [18]: 88%
residual activity [19]: 62%
residual activity [20]: 15%

Nc1nc(Nc2ccc(S(N)(=O)=O)cc2)nn1C(=S)Nc1c(F)cccc1F
residual activity [1]: 90% (inactive)
residual activity [2]: 91%
residual activity [3]: 44%
residual activity [4]: 7%
residual activity [5]: 4%
residual activity [6]: 1%
residual activity [7]: 16%
residual activity [8]: 29%
residual activity [9]: 6%
residual activity [10]: 1%
residual activity [11]: 0%
residual activity [12]: 1%
residual activity [13]: 2%
residual activity [14]: -1%
residual activity [15]: 7%
residual activity [16]: 2%
residual activity [17]: 70%
residual activity [18]: 16%
residual activity [19]: 14%
residual activity [20]: -1%

CC(=O)O/N=C1\C(=C2\C(=O)Nc3cc(Br)ccc32)Nc2ccccc21
residual activity [1]: 92% (inactive)
residual activity [2]: 99%
residual activity [3]: 77%
residual activity [4]: 93%
residual activity [5]: 79%
residual activity [6]: 32%
residual activity [7]: 92%
residual activity [8]: 84%
residual activity [9]: 123%
residual activity [10]: 119%
residual activity [11]: 98%
residual activity [12]: 95%
residual activity [13]: 6%
residual activity [14]: -1%
residual activity [15]: 85%
residual activity [16]: 89%
residual activity [17]: 100%
residual activity [18]: 90%
residual activity [19]: 100%
residual activity [20]: 98%

CCC(=O)Nc1ccc2ncnc(Nc3cccc(Br)c3)c2c1
residual activity [1]: 89% (inactive)
residual activity [2]: 86%
residual activity [3]: 89%
residual activity [4]: 94%
residual activity [5]: 126%
residual activity [6]: 95%
residual activity [7]: 50%
residual activity [8]: 32%
residual activity [9]: 115%
residual activity [10]: 120%
residual activity [11]: 89%
residual activity [12]: 88%
residual activity [13]: 86%
residual activity [14]: 103%
residual activity [15]: 90%
residual activity [16]: 70%
residual activity [17]: 92%
residual activity [18]: 98%
residual activity [19]: 90%
residual activity [20]: 93%

O=C(Nc1cccc(Nc2nccc(Nc3cccc(C(F)(F)F)c3)n2)c1)C1CC1
residual activity [1]: 73% (inactive)
residual activity [2]: 88%
residual activity [3]: 103%
residual activity [4]: 51%
residual activity [5]: 55%
residual activity [6]: 12%
residual activity [7]: 69%
residual activity [8]: 71%
residual activity [9]: 106%
residual activity [10]: 127%
residual activity [11]: 108%
residual activity [12]: 88%
residual activity [13]: 74%
residual activity [14]: 81%
residual activity [15]: 93%
residual activity [16]: 38%
residual activity [17]: 102%
residual activity [18]: 68%
residual activity [19]: 70%
residual activity [20]: 89%
